# Experimental data from PubChem BioAssay (NCATS).
# Inconclusive results are not listed. A call without a number means that no potency is given here. Activity calls are given as the source filed them. The call rests on the fitted dose curve. Bridge positions count the residues as written; N and C are the ends. Square brackets hold non-standard residues; d marks the D form. Peptide text beside a SMILES is read from it. hArg = N=C(N)NCCCC[C@H](N)C(=O)O; Mpa = O=C(O)CCS
# Assay: Cytotoxicity counterscreen for inhibitors of SARS-CoV-2 cell entry (AID 1645845); further: nearly all actives have a fitted effect of over 50% in size
# Conditions: cell viability (SARS-CoV-2 entry assay cells); series mostly up to 57.1 µM
# From the text: Assay Provider: Wei Zheng, Ph.D.
# National Center for Advancing Translational Sciences, National Institute of Health, Rockville, MD.
# SARS-CoV-2 spike protein, within the viral envelope, mediates viral attachment and infection of host cells. The SARS-CoV-2 spike protein specifically binds to the host receptor ACE2 (Angiotensin-converting enzyme 2). This interaction promotes endocytosis of the viral particle, additional events lead to viral-host cell membrane fusion and release of the viral contents, allowing viral replication.
# While SARS-CoV-2 requires BSL-3 facilities for live virus work, pseudo-typed partices (PP) that incorporate SARS-CoV-2 spike proteins without replication elements could facilitate studies on viral entry mechanisms in a BSL-2 setting. This PP cell entry assay could also enable screening of small molecule compound libraries in BSL-2 setting to identify inhibitors of SARS-CoV-2 cell entry. To eliminate false positive compounds, ATP content cytotoxicity assay was screened in the same cell line.
# SEQUENCE No. (e.g., 1, 2, 3, etc.); […] (e.g., Cells, Incubation, Reagent, etc.); VALUE and DESCRIPTION.
# 1. Cells. Seed 1500 HEK293-ACE2 cells (Expi293F with stable expression of human ACE2) in 2 uL/well media (DMEM, 10% FBS, 1x L-glutamine, 1x Pen/Strep, 1 ug/ml puromycin) in white 1536-well assay plates (Greiner #782073).
# 2. Incubation. Incubate at 37 C with 5% CO2 overnight (~16 h).
# 3. Compounds. Dispense 23 nL/well compounds in DMSO via pin transfer.
# 4. Incubation. Incubate for 1 h at 37C 5% CO2.
# 5. Reagent. Dispense 2 uL/well of media (DMEM, 10% FBS, 1x L-glutamine, 1x Pen/Strep, 1 ug/ml puromycin).
# 6. Incubation. Incubate at for 48h at 37C 5% CO2
# 7. Reagent. Dispense 4 uL/well of ATPLite 1step luminescence assay reagent (PerkinElmer #6016739).
# 8. Incubation. Incubate for 15 min at room temperature.
# 9. Detection. Read luminescence signal (Viewlux plate reader, PerkinElmer). Data was normalized with wells containing cells as 100%, and wells without cells (media only control) as 0%.
# Potency means the concentration at half of the fitted maximal effect.
row,SMILES,Potency
1,CCCn1cnc2c1c(=O)n(CCCCC(C)=O)c(=O)n2C,inactive
2,Cc1c(N(C)C)c(=O)n(-c2ccccc2)n1C,inactive
3,C[C@@H]1CCC[C@H](C)N1CCCC(O)(c1ccccc1)c1ccccn1 (stereo not given in full),inactive
4,CCOC(=O)[C@H](CCc1ccccc1)N[C@@H](C)C(=O)N1C(=O)N(C)C[C@H]1C(=O)O,inactive
5,C#C[C@]1(O)CC[C@H]2[C@@H]3CCC4=CC(=O)CCC4=C3C=C[C@@]21CC,inactive
6,CN1CCN(CCCN2c3ccccc3Sc3ccc(S(=O)(=O)N(C)C)cc32)CC1,inactive
7,CCCN(CCC)C(=O)C(CCC(=O)O)NC(=O)c1ccccc1 (stereo not given),inactive
8,CN(Cc1ccc(C(C)(C)C)cc1)Cc1cccc2ccccc12,inactive
9,CN(C)CC[C@@H](c1ccc(Cl)cc1)c1ccccn1,inactive
10,COc1ccc(CCN(C)CCCC(C#N)(c2cc(OC)c(OC)c(OC)c2)C(C)C)cc1OC (stereo not given),inactive
11,CNC(=O)Oc1ccc2c(c1)[C@]1(C)CCN(C)[C@@H]1N2C,inactive
12,CO[C@]1(NC(=O)CSC(F)F)C(=O)N2C(C(=O)O)=C(CSc3nnnn3CCO)CO[C@H]21,inactive
13,O=C(Nc1ccccc1)OCC(CN1CCCCC1)OC(=O)Nc1ccccc1 (stereo not given),inactive
14,CCOC(=O)[C@H](CCc1ccccc1)N[C@H]1CCc2ccccc2N(CC(=O)O)C1=O,inactive
15,O=C(O)CCC(=O)Nc1ccc(S(=O)(=O)Nc2nccs2)cc1,inactive
16,Cc1ccc(O)cc1,inactive
17,NC(=O)[C@@H]1CSSCCC(=O)N[C@@H](CCCCN=C(N)N)C(=O)NCC(=O)N[C@@H](CC(=O)O)C(=O)N[C@@H](Cc2c[nH]c3ccccc23)C(=O)N2CCC[C@H]2C(=O)N1 ([Mpa][hArg]GDWPC-NH2; disulfide 1-7),inactive
18,COc1ccc2cc1Oc1ccc(cc1)C[C@H]1c3c(cc4c(c3Oc3cc5c(cc3OC)CCN(C)[C@@H]5C2)OCO4)CCN1C,14.1 µM (active)
19,CN(C)CCN(Cc1ccccc1)c1ccccn1,inactive
20,CN1CC(=O)N2[C@H](c3ccc4c(c3)OCO4)c3[nH]c4ccccc4c3C[C@@H]2C1=O,inactive

row,SMILES,Potency
1,Cc1ccc(C(=O)Oc2ccc(C(O)CNC(C)(C)C)cc2OC(=O)c2ccc(C)cc2)cc1 (stereo not given),inactive
2,Cc1nnc2n1-c1sc(CCC(=O)N3CCOCC3)cc1C(c1ccccc1Cl)=NC2,inactive
3,Clc1ccc(Nc2nnc(Cc3ccncc3)c3ccccc23)cc1,inactive
4,CN(C)CCOC1=Cc2ccccc2Sc2ccc(Cl)cc21,inactive
5,Nc1ccc(S(=O)(=O)Nc2cnc3ccccc3n2)cc1,inactive
6,CC(=O)O[C@H]1C[C@@H]2CC[C@@H]3[C@H](CC[C@@]4(C)[C@H]3C[C@H]([N+]3(C)CCCCC3)[C@@H]4OC(C)=O)[C@@]2(C)C[C@@H]1N1CCCCC1,inactive
7,O=C(O)CNC(=O)c1ccccc1I,inactive
8,CCCCC[C@H](O)C=C[C@H]1[C@H](O)CC(=O)[C@H]1CC=CCCCC(=O)O,inactive
9,CC[C@H](NC(C)C)[C@H](O)c1ccc(O)c2[nH]c(=O)ccc12,inactive
10,CC#C[C@]1(O)CC[C@H]2[C@@H]3C[C@H](C)C4=CC(=O)CC[C@]4(C)[C@H]3CC[C@@]21C,inactive
11,O=C(CCCN1CCC(O)(c2ccc(Br)cc2)CC1)c1ccc(F)cc1,inactive
12,CC(=O)OCC(=O)Nc1cc(C#N)cc(NC(=O)COC(C)=O)c1Cl,inactive
13,CC(C(=O)O)c1ccc(CC2CCCC2=O)cc1 (stereo not given),inactive
14,O=C1OC2(c3ccc(O)cc3Oc3cc(O)ccc32)c2ccccc21,inactive
15,Oc1ccc(CCNCCCCCCNCCc2ccccc2)cc1O,inactive
16,CCCCC/C=C\C/C=C\CCCCCCCC(=O)NC(C)c1ccccc1 (stereo not given),inactive
17,Cc1cc(O)c(C(C)C)cc1Cl,inactive
18,C[C@@H]1C[C@H]2[C@@H]3CCC4=CC(=O)C=C[C@]4(C)[C@@]3(F)[C@@H](O)C[C@]2(C)[C@H]1C(=O)CO,inactive
19,CCOC(=O)c1ccc(OC(=O)CCCCCN=C(N)N)cc1,inactive
20,CCN(CC)CCCC(C)Nc1c2ccc(Cl)cc2nc2ccc(OC)cc12 (stereo not given),inactive
